# Compound activity: PubChem, National Center for Advancing Translational Sciences (NCATS)
# DT40 TDP1 CPT: DT40-hTDP1 cell growth loss with CPT | chicken DT40 Tdp1-/-;hTDP1 cells + 20 nM CPT, ATP luminescence, 48 h | Potency, µM (series often up to 46.2 µM), without a hit: at the highest dose activity change, negative = growth inhibition, actives largely listed as inhibitors | 12% of 420,000 active | AID 686979; also: potency is read from the fitted curve at half-maximal effect; nearly all actives have a fitted effect of over 55% in size
#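 Chicken DT40 Tdp1-/- cells stably complemented with human TDP1 were seeded at 400 cells/well in medium containing 20 nM camptothecin, exposed to pin-transferred compounds, and grown at 37 °C for at least 48 hr. Viability was read as ATP luminescence.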
# IL-1B inflam inh: inhibitors of inflammasome signaling (IL-1 beta secretion). activity change, % at 57.5 µM. THP-1 LPS/ATP IL-1B secretion, AlphaLISA, 16 h; hits give low values. 4.7% of 360,000 active; in the data active = activity change below about -50%; inconclusive = mostly about -30% to -49%
#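 Secreted IL-1B measured by AlphaLISA bead assay after 16 h compound exposure of THP-1 cells; compounds (final up to 57.5 uM) added 1 h before LPS (250 ng/mL) and ATP (1.25 mM) stimulation; lower signal means less secretion.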
# ELG1 DNA repair: inhibitors of ELG1-dependent DNA repair in HEK293T cells. HEK293T ELG1-luciferase reporter, luminescence, 16 h; DNA damage induced by 5-fluorouridine. Potency, µM (top dose mostly 46.1 µM), inactives show at the highest dose activity change, negative = inhibition, most hits filed as inhibitors. 2.3% of 330,000 active. AID 504467; also: potency is read from the fitted curve at half-maximal effect; nearly all actives have a fitted effect of over 55% in size
#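 Quantitative HTS, concentration-response format. 2,000 cells/well co-treated with 5-fluorouridine and compound, 16 hr in 5% CO2 at 37 °C; ONE-Glo luminescence read after 30 min.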
# DT40 TDP1 no CPT: qHTS for Inhibitors of human tyrosyl-DNA phosphodiesterase 1 (TDP1): qHTS in cells in absence of CPT; DT40 Tdp1-/- hTDP1 cells, no CPT, ATP luminescence, 48 h; Potency, µM (series often up to 46.2 µM), inactives show at the top dose activity change, negative = growth inhibition, most hits filed as inhibitors; 15% of 420,000 active; also: potency is read from the fitted curve at half-maximal effect; nearly all actives have a fitted effect of over 55% in size
#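 Growth kinetics read by CellTiter-Glo luminescence after ≥48 hr at 37 °C. Cells: DT40 Tdp1-/- stably carrying human TDP1, 400 per well, compound exposure in the absence of CPT (DMSO vehicle).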
# HT1080NT lethal: kills 2HG-producing HT-1080-NT fibrosarcoma cells. 1.6% of 360,000 active. Potency, µM (titrated, usually from 46.1 µM), for inactives: at the top dose activity, negative = less viability, hits mostly cytotoxic. HT-1080-NT fibrosarcoma viability, CellTiter-Glo ATP luminescence, 48 h;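 also: NT is the 2HG producing partner of a matched IDH1 knockdown line; potency is read from the fitted curve at half-maximal effect; 0% = DMSO-treated cells and -100% = media-only wells without cells; nearly all actives have a fitted effect of over 55% in size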
#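 Viability of the 2HG-overproducing fibrosarcoma line after 48 hours of compound exposure at 37 degrees C was determined by luminescence with CellTiter-Glo, and concentration-effect curves were then fitted and categorized.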
# HT1080 IDH1KD tx: toxicity to HT-1080 IDH1 knockdown cells (counter line). HT-1080 IDH1 knockdown viability, ATP luminescence, 48 h. Potency, µM (highest dose often 46.1 µM), inactives show top-dose activity, negative = toxicity, actives largely listed as cytotoxic. 2% of 360,000 active. AID 686971;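 also: potency is read from the fitted curve at half-maximal effect; 0% = DMSO wells and -100% = cell-free medium wells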
#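 HT-1080-IDH1KD cells (IDH1 knocked down), 750/well in RPMI with 5% FBS, treated with compound 48 h at 37 degrees C. Viability by CellTiter-Glo luminescence, normalised to DMSO and no-cell wells; concentration-response curves classed.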
# * = called active by the depositor; u = inconclusive; x = not tested or not shown; ! = a repeat was not active; [ ] = dose if it differs, or a comment. This is a sample that favours compounds with a hit; in the whole collection about 19% have one here. Unless noted, calls follow the shape of the dose curve; as a rule, active = well fitted curve in the direction sought with a large enough effect; inconclusive = small, poorly fitted or top-dose-only effect, or another doubt; inactive = no such curve, though single readings can be large; an effect the other way counts as inactive or inconclusive. Unless noted, % is scaled to controls: 0 for no effect and ±100 for the full control effect.
SMILES,DT40 TDP1 CPT,IL-1B inflam inh,ELG1 DNA repair,DT40 TDP1 no CPT,HT1080NT lethal,HT1080 IDH1KD tx
O=C(Nc1cccc(NC(=O)c2cccc(F)c2)n1)c1cccc(F)c1,u,0,u,21µM*,-18%,0%
CCOC(=O)c1c(S(=O)(=O)N2CCC(C(=O)N3CCN(c4ccc(F)cc4)CC3)CC2)c(C)n(C)c1C,-18%,x,x,-29%,x,x
O=C(Cc1ccccc1F)Nc1cc(Cl)ccc1N1CCCC1,-24%,9,0%,-29%,8%,-3%
COc1ccc(NC(=O)CN(c2cc(C)cc(C)c2)S(=O)(=O)c2c(C)noc2C)cc1Cl,u,x,x,23µM*,x,x
COc1ccccc1-c1cc(C(F)(F)F)nc(S(=O)(=O)CCCC(=O)Nc2cccnc2Cl)n1,2.1µM*,-110*,u,4.6µM*,15µM*,26µM*
COc1ccc(S(=O)(=O)Nc2ccc(Nc3ccccc3)cc2)cc1,21µM*,-24,x,u,0%,0%
COc1ccc(C2CC(c3ccccc3)n3nc(NC(=O)c4cccs4)nc3N2)cc1 (stereo not drawn),1%,-72*,u,u,0%,-5%
COCc1cccc(-c2csc(C(O)c3ccc(F)c(OC)c3)n2)c1 (stereo not drawn),8.2µM*,0,x,21µM*,-28%,-8%
CC(C)C(NS(=O)(=O)c1cccc2nsnc12)C(=O)N1CCCCC1 (stereo not drawn),-4%,-9,2%,20%,12%,18%
Cc1cc(N2CCCC2)nc2ccc(NC(=S)NCCCOC(C)C)cc12,u,-11,3%,u,-7%,-4%
COc1cc2[nH]c(=S)n(C3CCN(Cc4ccccc4)CC3)c(=O)c2cc1OC,u,23,-12%,18µM*,4%,5%
CC(C)Oc1ccc(C(=O)NCCc2csc(-c3cccc(F)c3)n2)cc1,-25%,x,x,0%,x,x
CCc1nc2c(OCC(=O)N3CCOCC3)cccn2c1N(C=O)Cc1ccccc1,-6%,23,x,-3%,14%,1%
Cc1ccc(CN2C[C@@H](Sc3nc(C)cc(C)n3)C[C@H]2C(=O)N2CCN(c3ccccc3F)CC2)cc1,-11%[9.04 µM],x,x,u,x,x
CC1(C)CC(=O)C(C(c2cc([N+](=O)[O-])ccc2Cl)C2C(=O)CC(C)(C)CC2=O)C(=O)C1,u,41,x,5.8µM*,-2%,5%
O=C(CSc1nc(=O)[nH]c2c1CCC2)NCc1ccc(Cl)cc1,7%,x,x,-7%,x,x
COc1ccc(-c2cc(C(F)(F)F)n3nc(C(=O)O)c(Cl)c3n2)cc1OC,16%,x,x,-10%,x,x
COC(=O)CSc1nnc(COc2ccc([N+](=O)[O-])cc2)n1C,13%,-4,-4%,21%,-1%,11%
COc1ccc(Cn2c(SCc3ccc(C(=O)NCc4cccs4)cc3)nc3ccncc32)cc1,18µM*,x,x,u,x,x
CN(c1ccccc1)S(=O)(=O)c1cccc(C(=O)NCCc2c[nH]c3ccccc23)c1,15µM*,3,x,u,-21%,-23%
COc1ccc(NC(=O)COC(=O)C23CC4CC(CC(NC(C)=O)(C4)C2)C3)cc1S(=O)(=O)N1CCOCC1,26µM*,7,-5%,16µM*,-1%,2%
O=C(c1cnn2c(C(F)(F)F)cc(-c3ccc(F)cc3)nc12)N1CCc2ccccc2C1,u,-26,1%,21µM*,0%,4%
Cc1ccc2oc(C(=O)Nc3sc4c(c3C(=O)NCc3cccnc3)CCCC4)cc(=O)c2c1,-17%,x,x,u,x,x
CN(C)C(CNC(=O)c1ccccc1OCc1ccc(Cl)cc1)c1ccco1 (stereo not drawn),u,-2,-20%,u,-21%,-3%
Cc1ccc(NC(=O)COc2ccc(Cl)cc2Cl)cc1S(=O)(=O)N1CCOCC1,u,-57*,u,u,-9%,-22%
SMILES,DT40 TDP1 CPT,IL-1B inflam inh,ELG1 DNA repair,DT40 TDP1 no CPT,HT1080NT lethal,HT1080 IDH1KD tx
O=C(c1ccc(Cl)c([N+](=O)[O-])c1)N1CCN(c2ccccn2)CC1,-10%,0,-19%,u,4%,5%
CCOc1cccc2sc(NC(=O)CS(=O)(=O)c3ccc(C)cc3)nc12,-10%,x,x,-27%,x,x
Cc1c(Cl)cccc1NC(=O)N1CCC(CN2CCOCC2)CC1,-13%,x,x,-12%,x,x
Cc1ccc(NC(=S)NNC(=S)Nc2cccc(C(F)(F)F)c2)cc1,u,-6,-3%,29µM*,-14%,u
Cc1ccc2ncc(S(=O)(=O)c3ccccc3)c(N3CCCCC3C)c2c1 (stereo not drawn),23µM*,0,6%,18µM*,-20%,-18%
O=C(NCC1CCOCC1)c1ccc(-c2ccc(F)c(F)c2)c2ccoc12,12µM*,-92*,x,10µM*,-16%,u
COc1cc(C(=O)Nc2sc3c(c2C(=O)NCc2ccco2)CCCC3)cc(OC)c1OC,u,u,u,21µM*,-3%,-24%
Cc1ccc(S(=O)(=O)Nc2ccccc2C(=O)N2CCCCC2C)c(C)c1NS(C)(=O)=O (stereo not drawn),-12%,3,3%,-21%,-5%,-9%
CCCCN1C(=O)/C(=C/C=C2/CC(C)(C)CN2C)SC1=S,u,-59*,u,u,-3%,-7%
CCN(CC)S(=O)(=O)c1nnc(NC(=O)COc2ccc(Cl)cc2)s1,u,x,x,-13%,x,x
Cc1ccc(Nc2nc3ccc(C(=O)c4ccccc4)cc3n3c(C)nnc23)c(C)c1,-13%,x,x,-20%,x,x
COc1ccccc1Nc1ncc(C(=O)Nc2ccc(OC)c(OC)c2)c2ccccc12,18µM*,-7,u,16µM*!,-11%,6%
CN(C(=O)COC(=O)c1ccc([N+](=O)[O-])cc1N)c1ccccc1,6%,12,-8%,-5%,u,26%
COc1ccc(N2CCN(C(=O)CSc3nc4nc(C)cc(C)n4n3)CC2)cc1,u,-1,0%,-24%,-1%,-9%
Cc1c(C(=O)Nc2cccc(F)c2)sc2nc(-c3cc4ccccc4oc3=O)[nH]c(=O)c12,23µM*,x,x,u,x,x
COc1ccccc1NC(=O)c1cc(Cl)ccc1NC(=O)c1ccco1,-10%,-4,u,-24%,-13%,-24%
CCCOCc1ccc(O)c2ncccc12,0.82µM*,-8,7.3µM*,0.58µM*,-11%,u
Cc1cc(NC(=O)c2cc(-c3cccs3)nc3ccccc23)no1,21µM*,9,u,26µM*,u,u
COc1ccc(-c2nc(CSCC(=O)N3CCN(C)CC3)c(C)o2)cc1OC,-5%,-2,4%,0%,7%,0%
